Test results as given in PubChem BioAssay (NCATS).
Records with an inconclusive call do not appear. Activity calls are given as the source filed them. Calls follow the shape of the dose curve; as a rule, active = well fitted inhibition curve with a large enough effect; inconclusive = small, poorly fitted or top-dose-only effect; inactive = flat fitted curve, though single readings scatter. Where a SMILES comes first, the peptide text is derived from it. [ ]: non-standard residue; d: D form. 2Abz = Nc1ccccc1C(=O)O

The compounds below were run against Calcium and integrin-binding protein 1 (Homo sapiens) (UniProt Q99828) (assay: Primary qHTS for Identification of Calcium Integrin Binding Protein 1 (CIB1) Competitor (AID 1508620;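 also: GST tagged CIB1 binding a fluorescein labelled alphaIIb integrin peptide tracer; top concentration of the series differs between compounds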)). Details: CIB1-GST / FITC-alphaIIb peptide fluorescence polarization; series mostly up to 57.7 µM; activity change, negative = inhibition: at the top concentration.
Method in brief: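 CIB1-GST (1 uM final) and compound incubated 15 min at room temperature before adding FITC-alphaIIb peptide tracer (100 nM final). Competition for binding read by fluorescence polarization (ex 480, em 540) after another 15 min at room temperature.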
% is scaled to controls: 0 for no effect and ±100 for the full control effect.

Calcium and integrin-binding protein 1 (Homo sapiens), sequence (Q99828 whole entry, looked up): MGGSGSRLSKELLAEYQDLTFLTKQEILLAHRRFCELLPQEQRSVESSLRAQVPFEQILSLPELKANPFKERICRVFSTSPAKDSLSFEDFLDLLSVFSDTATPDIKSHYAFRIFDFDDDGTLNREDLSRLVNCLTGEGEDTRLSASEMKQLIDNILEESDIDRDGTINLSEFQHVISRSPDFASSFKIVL

SMILES | activity change, negative = inhibition | Potency
C=CC(C)(O)CC/C=C(/C)C(=O)OC1C(OC2OCC(OC3OC(CO)C(O)C(O)C3O)C(OC3OCC(O)C(OC4OC(C)C(O)C(O)C4O)C3O)C2O)COC(OC(=O)C23CCC(C)(C)CC2C2=CCC4C5(C)CCC(OC6OC(CO)C(OC7OC(CO)C(O)C(OC8OCC(O)C(O)C8O)C7O)C(O)C6O)C(C)(C)C5CCC4(C)C2(C)CC3O)C1O (centres undefined) | -3% [at 12.4 µM] (inactive) | 
NC(=O)Nc1cc(-c2ccc(CN3CCOCC3)c(F)c2)sc1C(=O)N[C@H]1CCCNC1 | 4.07% [at 114 µM] (inactive) | 
CC1(CO)CC2C(O)C(=O)C3(CO)CC3(C)C2C1 (centres undefined) | 2.61% [at 114 µM] (inactive) | 
COC(=O)[C@H](OC(C)=O)[C@H]1C(C)(C)C(=O)[C@H]2CC3=C4CC(=O)O[C@@H](c5ccoc5)[C@]4(C)CCC3[C@@]1(C)C2=O (some centres undefined) | -2.09% (inactive) | 
C=CC1C(O[C@@H]2O[C@H](CO)[C@@H](O)[C@H](O)[C@H]2O)OC=C(C(=O)OC)C1Cc1nccc2c1[nH]c1ccccc12 (some centres undefined) | -4.67% (inactive) | 
CC(=O)OCCC(C)CCC1C(C)(O)CCC2C(C)(C)CCCC21C (centres undefined) | 2.18% (inactive) | 
CC(C)C1=CCC(C)(O)C(OC2OC(CO)C(O)C(O)C2O)C1 (centres undefined) | -10.2% (inactive) | 
CC(C)=CCC[C@](C)(O[C@@H]1O[C@H](CO[C@@H]2OC[C@@H](O)[C@H](O)[C@H]2O)[C@@H](O)[C@H](O)[C@H]1O)[C@H]1CC[C@]2(C)[C@@H]1[C@H](O)C[C@@H]1[C@@]3(C)CC[C@H](O[C@@H]4O[C@H](CO)[C@@H](O)[C@H](O)[C@H]4O[C@@H]4O[C@H](CO)[C@@H](O)[C@H](O)[C@H]4O)C(C)(C)[C@@H]3CC[C@]12C | -1.61% (inactive) | 
COC(=O)c1cc(CN2CCN(C(=N)N)CC2)cc(C(=O)N2CCN(C(=O)c3ccc(C(=N)N)cc3)CC2)c1 | -0.852% [at 114 µM] (inactive) | 
CC(/C=C/C1(O)C(C)CC(O)CC1(C)C)OC1OC(CO)C(O)C(O)C1O (centres undefined) | -5.87% (inactive) | 
CC(=O)NC(CCC(=O)O)C(=O)NCCc1ccc(O)cc1 (centres undefined) | -3.27% [at 114 µM] (inactive) | 
CC(C)(C)NCC(O)COc1cccc2c1CCCC2=O (centres undefined) | -1.32% [at 114 µM] (inactive) | 
COc1cc(C(=O)OC[C@H]2O[C@H](O[C@@]3(CO)O[C@@H](CO)[C@H](O)[C@H]3O)[C@H](O)[C@@H](O)[C@@H]2O)ccc1O | -2.79% (inactive) | 
CC1C(=O)CC2C3C(O)CC(C(=O)O)C12CC3(C)C (centres undefined) | 0.24% [at 114 µM] (inactive) | 
C[C@H](NCc1ccc(OCc2ccccc2F)cc1)C(N)=O | -4.88% [at 114 µM] (inactive) | 
COc1cc(/C=C/C(=O)OC2[C@H](O)CC(O)(C(=O)O)C[C@H]2O)ccc1O (some centres undefined) | 0.411% (inactive) | 
COc1ccc(/C=C/C(=O)O[C@@H]2[C@@H](O)[C@H](C)O[C@@H](OC3C4C=COC(O[C@@H]5O[C@H](CO)[C@@H](O)[C@H](O)[C@H]5O)C4C4(CO)OC34)[C@@H]2O)cc1OC (some centres undefined) | 2.85% [at 30.2 µM] (inactive) | 
O=C(O)C[C@H]1CCC(=O)[C@@H]1C/C=C\CCOC1OC(CO)C(O)C(O)C1O (some centres undefined) | -3.58% (inactive) | 
COC(=O)c1ccc(O[C@@H]2O[C@H](CO)[C@@H](O)[C@H](O)[C@H]2O)c(OC)c1 | 0.173% (inactive) | 
OC[C@H]1O[C@@H](OC(CCCCc2ccc(O)cc2)CCc2ccc(O)cc2)[C@H](O[C@@H]2OC[C@](O)(CO)[C@H]2O)[C@@H](O)[C@@H]1O (some centres undefined) | 0.0925% [at 30.2 µM] (inactive) | 

SMILES | activity change, negative = inhibition | Potency
C=C1C[C@]23C[C@H]1CC[C@H]2[C@]1(C)CCC[C@@]2(CO)C(=O)O[C@H]([C@H]21)[C@@H]3O | -6.99% (inactive) | 
OC[C@H]1O[C@@H](n2cnc3c(NCc4ccc(O)cc4)ncnc32)[C@H](O)[C@@H]1O | 1.03% [at 114 µM] (inactive) | 
COC(=O)C1C(c2ccc(O)cc2)C(C(=O)OC)C1c1ccc(O)cc1 (centres undefined) | 1.64% (inactive) | 
CC1(CO)CC[C@]2(C(=O)O[C@@H]3O[C@H](CO)[C@@H](O)[C@H](O)[C@H]3O)CC[C@]3(C)C(=CCC4[C@@]5(C)C[C@H](O)[C@H](O[C@@H]6OC[C@@H](O)[C@H](O)[C@H]6O)[C@@](C)(CO)C5CC[C@]43C)C2C1 (some centres undefined) | 5.66% [at 30.2 µM] (inactive) | 
O=C(/C=C/c1ccc(O)cc1)OCC1=C[C@@H](O)[C@@H]2C=CO[C@@H](O[C@@H]3O[C@H](CO)[C@@H](O)[C@H](O)[C@H]3O)[C@H]12 | 4.5% (inactive) | 
CC1NC(=O)C(Cc2c[nH]c3ccccc23)NC1=O (centres undefined) | -4.49% [at 114 µM] (inactive) | 
C/C(=C/CCC(CO)C1CCC2(C)C3CCC4C(C)(C)C(OC5OC(CO)C(O)C(O)C5O)CC(O)C45CC35CCC12C)COC1OC(CO)C(O)C(O)C1O (centres undefined) | 1.34% [at 30.2 µM] (inactive) | 
CO/N=C(/C(=O)N[C@@H]1C(=O)N2C(C(=O)O)=C(CSC(=O)c3ccco3)CS[C@H]12)c1csc(N)n1 |  | inactive
O=C(/C=C/c1ccc(O)cc1)OCC1=CC2OC(=O)C3=CO[C@@H](O[C@@H]4O[C@H](CO)[C@@H](O)[C@H](O)[C@H]4O)[C@H]1[C@@H]32 (some centres undefined) | -0.472% (inactive) | 
CC1(C)CC2C3=CCC4C5(C)CCC(OC6OC(CO)C(O)C(OC7OC(CO)C(O)C(OC8OC(CO)C(O)C(OC9OC(COC%10OC(CO)C(O)C(O)C%10O)C(O)C(O)C9O)C8O)C7O)C6O)C(C)(C)C5CCC4(C)C3(C)CCC2(C(=O)O)CC1O (centres undefined) | 1.69% [at 12.4 µM] (inactive) | 
CCC(C)C1NC(=O)C2CCCN2C(=O)C(C(C)C)NC(=O)c2ccccc2NC(=O)C(Cc2ccc(O)cc2)NC(=O)C(C)NC(=O)C(C(C)O)NC1=O (centres undefined) (cyclo([2Abz]VPITAY); configuration not given here) | 4.46% [at 30.2 µM] (inactive) | 
CC(C)c1nc(N(C)S(C)(=O)=O)nc(-c2ccc(F)cc2)c1/C=C/[C@@H](O)C[C@@H](O)CC(=O)O | -5.25% [at 114 µM] (inactive) | 
O=C(/C=C/c1ccc(O)c(O)c1)OCc1ccccc1O[C@@H]1O[C@H](CO)[C@@H](O)[C@H](O)[C@H]1O | -2.08% (inactive) | 
CCOC(=O)[C@H](CCc1ccccc1)N[C@@H](C)C(=O)N1C2CCCCC2C[C@H]1C(=O)O (some centres undefined) | -1.92% [at 114 µM] (inactive) | 
C[C@H]1CC[C@@]2(OC1)O[C@H]1CC3C4CC=C5C[C@H](O)C[C@@H](O[C@@H]6O[C@@H](C)[C@H](O)[C@@H](O)[C@H]6O[C@@H]6O[C@@H](C)[C@H](O)[C@@H](O)[C@H]6O)[C@]5(C)C4CC[C@]3(C)[C@H]1[C@@H]2C (some centres undefined) | 0.158% [at 30.2 µM] (inactive) | 
CC1(C)CC[C@]2(C(=O)O)CC[C@]3(C)C(=CCC4[C@@]5(C)C[C@@H](O)[C@H](O)C(C)(C)C5CC[C@]43C)[C@@H]2[C@@H]1O (some centres undefined) | -0.811% (inactive) | 
CCOc1nc2cccc(C(=O)OCc3oc(=O)oc3C)c2n1Cc1ccc(-c2ccccc2-c2noc(O)n2)cc1 | -12.4% [at 114 µM] (inactive) | 
C=CC1(C)C=C2C(=O)CC3C(C)(C)CCCC3(C(=O)O)C2(O)CC1 (centres undefined) | -1.98% (inactive) | 
CC1CCC2C(C)(C)C(O)CCC2(C)C12Cc1c(O)cc3c(c1O2)CN(C(CCC(N)=O)C(=O)O)C3=O (centres undefined) | 2.35% (inactive) | 
